The target in assay [1] is Protein kinase C gamma type (Homo sapiens) (UniProt P05129). To be noted: at 1 µM.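 Also: each value is an averaged percent inhibition of the enzyme.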
The target in assay [2] is T1, Protein kinase C iota type (Homo sapiens) (UniProt P41743).
T1 sequence (whole entry): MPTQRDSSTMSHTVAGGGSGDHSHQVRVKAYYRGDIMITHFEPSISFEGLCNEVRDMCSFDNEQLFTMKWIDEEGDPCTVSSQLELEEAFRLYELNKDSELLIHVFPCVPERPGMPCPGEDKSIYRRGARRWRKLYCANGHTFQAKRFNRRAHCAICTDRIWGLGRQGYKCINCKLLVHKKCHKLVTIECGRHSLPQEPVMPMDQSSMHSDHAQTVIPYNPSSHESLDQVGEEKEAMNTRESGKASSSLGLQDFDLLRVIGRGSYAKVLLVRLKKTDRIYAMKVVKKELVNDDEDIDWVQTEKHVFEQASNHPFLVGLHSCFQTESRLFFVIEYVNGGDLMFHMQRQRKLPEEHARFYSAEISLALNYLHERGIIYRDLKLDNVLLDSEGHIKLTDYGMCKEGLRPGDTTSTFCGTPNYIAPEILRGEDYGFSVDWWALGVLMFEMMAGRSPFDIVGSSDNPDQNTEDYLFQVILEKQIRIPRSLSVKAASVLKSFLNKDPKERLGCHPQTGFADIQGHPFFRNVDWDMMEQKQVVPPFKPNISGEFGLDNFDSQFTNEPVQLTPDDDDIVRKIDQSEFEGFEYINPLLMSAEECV
To be noted: at 0.1 µM.

Assay [3] deals with T1, Protein kinase C iota type (Homo sapiens). To be noted: at 1 µM.
Assay [4] has as its target Protein kinase C theta type (Homo sapiens) (UniProt Q04759). Particulars: at 0.1 µM.
Assay [5] shares this target. To be noted: at 1 µM.
For assay [6], the target named is Protein kinase C beta type (Homo sapiens) (UniProt P05771). Particulars: at 0.1 µM.
Protein kinase C beta type (Homo sapiens), sequence (P05771 2-671 limits assumed): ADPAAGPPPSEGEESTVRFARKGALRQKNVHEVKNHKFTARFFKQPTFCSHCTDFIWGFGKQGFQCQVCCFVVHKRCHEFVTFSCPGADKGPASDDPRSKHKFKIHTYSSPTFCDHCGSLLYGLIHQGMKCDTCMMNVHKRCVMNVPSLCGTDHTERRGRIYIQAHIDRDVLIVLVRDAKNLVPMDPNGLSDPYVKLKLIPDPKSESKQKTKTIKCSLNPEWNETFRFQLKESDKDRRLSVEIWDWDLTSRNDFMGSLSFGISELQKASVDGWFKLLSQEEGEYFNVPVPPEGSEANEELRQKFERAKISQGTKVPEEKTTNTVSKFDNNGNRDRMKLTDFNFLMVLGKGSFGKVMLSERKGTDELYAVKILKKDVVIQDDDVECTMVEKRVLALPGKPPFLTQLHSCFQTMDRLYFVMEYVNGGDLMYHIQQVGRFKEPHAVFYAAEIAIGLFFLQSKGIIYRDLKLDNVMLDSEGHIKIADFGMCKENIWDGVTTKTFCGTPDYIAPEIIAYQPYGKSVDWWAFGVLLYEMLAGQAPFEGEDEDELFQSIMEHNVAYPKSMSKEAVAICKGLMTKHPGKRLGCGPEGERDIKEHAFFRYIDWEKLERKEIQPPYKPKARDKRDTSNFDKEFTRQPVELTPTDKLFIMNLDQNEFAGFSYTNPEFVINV
Assay [7] has the same target. To be noted: at 1 µM.
For assay [8], the target named is T2, Serine/threonine-protein kinase D1 (Homo sapiens) (UniProt Q15139).
T2 sequence (whole entry): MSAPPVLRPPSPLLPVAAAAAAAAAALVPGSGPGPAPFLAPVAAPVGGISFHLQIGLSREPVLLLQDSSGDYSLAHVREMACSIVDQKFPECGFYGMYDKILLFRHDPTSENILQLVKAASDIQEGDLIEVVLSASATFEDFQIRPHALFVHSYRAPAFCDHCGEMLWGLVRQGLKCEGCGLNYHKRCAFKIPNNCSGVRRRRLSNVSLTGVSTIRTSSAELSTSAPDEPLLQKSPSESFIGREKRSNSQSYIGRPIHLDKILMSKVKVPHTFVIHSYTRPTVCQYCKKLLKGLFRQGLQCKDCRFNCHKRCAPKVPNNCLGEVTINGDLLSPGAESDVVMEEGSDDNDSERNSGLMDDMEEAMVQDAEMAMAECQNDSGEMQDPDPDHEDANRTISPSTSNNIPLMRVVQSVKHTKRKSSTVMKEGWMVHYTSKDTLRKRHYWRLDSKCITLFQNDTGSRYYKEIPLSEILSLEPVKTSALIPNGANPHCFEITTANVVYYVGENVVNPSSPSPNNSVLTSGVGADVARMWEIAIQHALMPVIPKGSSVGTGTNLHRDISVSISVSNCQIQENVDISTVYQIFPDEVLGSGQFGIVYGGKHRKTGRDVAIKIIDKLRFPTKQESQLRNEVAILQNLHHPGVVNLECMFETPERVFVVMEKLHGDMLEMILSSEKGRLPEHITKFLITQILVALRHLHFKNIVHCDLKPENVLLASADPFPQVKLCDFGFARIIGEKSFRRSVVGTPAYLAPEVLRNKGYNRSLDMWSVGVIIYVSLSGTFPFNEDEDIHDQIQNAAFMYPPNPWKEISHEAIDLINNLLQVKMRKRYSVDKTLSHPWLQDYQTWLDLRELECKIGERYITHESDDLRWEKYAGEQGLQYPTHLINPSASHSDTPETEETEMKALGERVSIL
To be noted: at 0.1 µM.

Assay [9] addresses T2, Serine/threonine-protein kinase D1 (Homo sapiens). Particulars: at 1 µM.
Assay [10] deals with T3, Serine/threonine-protein kinase D2 (Homo sapiens) (UniProt Q9BZL6).
T3 sequence (whole entry): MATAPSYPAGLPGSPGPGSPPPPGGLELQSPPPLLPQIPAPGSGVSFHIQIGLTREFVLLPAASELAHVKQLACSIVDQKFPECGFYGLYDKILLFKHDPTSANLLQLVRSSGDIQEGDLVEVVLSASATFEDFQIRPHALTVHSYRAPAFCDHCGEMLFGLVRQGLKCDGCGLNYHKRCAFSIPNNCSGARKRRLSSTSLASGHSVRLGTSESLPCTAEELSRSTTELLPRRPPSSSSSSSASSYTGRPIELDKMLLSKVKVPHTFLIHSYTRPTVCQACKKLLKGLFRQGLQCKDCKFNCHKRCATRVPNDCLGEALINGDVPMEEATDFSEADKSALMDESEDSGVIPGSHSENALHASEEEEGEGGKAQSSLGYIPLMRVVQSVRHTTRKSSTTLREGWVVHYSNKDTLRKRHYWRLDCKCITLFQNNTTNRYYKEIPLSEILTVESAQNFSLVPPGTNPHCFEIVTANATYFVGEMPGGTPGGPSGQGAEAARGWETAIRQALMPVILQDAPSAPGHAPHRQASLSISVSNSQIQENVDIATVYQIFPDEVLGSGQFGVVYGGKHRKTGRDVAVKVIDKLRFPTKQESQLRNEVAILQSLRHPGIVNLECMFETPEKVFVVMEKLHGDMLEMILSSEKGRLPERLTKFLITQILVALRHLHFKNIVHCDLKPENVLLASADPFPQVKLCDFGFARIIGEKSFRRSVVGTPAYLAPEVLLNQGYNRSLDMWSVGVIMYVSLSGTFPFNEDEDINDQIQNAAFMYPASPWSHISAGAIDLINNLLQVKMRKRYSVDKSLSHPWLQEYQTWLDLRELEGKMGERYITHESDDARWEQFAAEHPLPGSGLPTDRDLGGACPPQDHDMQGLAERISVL
To be noted: at 0.1 µM.

Assay [11] has as its target T3, Serine/threonine-protein kinase D2 (Homo sapiens). To be noted: at 1 µM.
Assay [12] has as its target T4, Serine/threonine-protein kinase D3 (Homo sapiens) (UniProt O94806).
T4 sequence (whole entry): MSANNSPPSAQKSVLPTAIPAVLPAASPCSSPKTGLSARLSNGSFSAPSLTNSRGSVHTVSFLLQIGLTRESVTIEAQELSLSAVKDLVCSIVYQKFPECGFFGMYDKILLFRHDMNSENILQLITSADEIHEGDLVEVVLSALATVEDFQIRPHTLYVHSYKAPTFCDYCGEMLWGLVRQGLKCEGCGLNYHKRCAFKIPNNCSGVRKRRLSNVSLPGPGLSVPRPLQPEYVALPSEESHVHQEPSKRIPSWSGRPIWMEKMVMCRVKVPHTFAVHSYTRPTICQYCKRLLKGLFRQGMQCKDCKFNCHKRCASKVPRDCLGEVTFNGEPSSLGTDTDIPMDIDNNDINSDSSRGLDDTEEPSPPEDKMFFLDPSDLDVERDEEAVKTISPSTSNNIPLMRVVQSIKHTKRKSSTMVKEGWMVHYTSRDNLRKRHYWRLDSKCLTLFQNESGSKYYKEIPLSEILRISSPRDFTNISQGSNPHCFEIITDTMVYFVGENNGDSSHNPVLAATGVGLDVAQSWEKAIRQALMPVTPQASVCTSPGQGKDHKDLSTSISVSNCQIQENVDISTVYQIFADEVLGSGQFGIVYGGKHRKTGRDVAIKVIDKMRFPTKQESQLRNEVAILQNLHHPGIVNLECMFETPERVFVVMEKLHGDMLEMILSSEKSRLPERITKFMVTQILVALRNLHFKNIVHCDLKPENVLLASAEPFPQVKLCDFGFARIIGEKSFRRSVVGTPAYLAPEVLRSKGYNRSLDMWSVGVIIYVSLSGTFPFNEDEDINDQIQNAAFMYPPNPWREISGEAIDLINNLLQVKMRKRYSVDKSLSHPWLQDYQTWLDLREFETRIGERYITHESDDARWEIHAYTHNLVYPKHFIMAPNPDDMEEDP
To be noted: at 0.1 µM.

The target in assay [13] is T4, Serine/threonine-protein kinase D3 (Homo sapiens). To be noted: at 1 µM.
The target of assay [14] is T5, cGMP-dependent protein kinase 1 (Homo sapiens) (UniProt Q13976).
T5 sequence (whole entry): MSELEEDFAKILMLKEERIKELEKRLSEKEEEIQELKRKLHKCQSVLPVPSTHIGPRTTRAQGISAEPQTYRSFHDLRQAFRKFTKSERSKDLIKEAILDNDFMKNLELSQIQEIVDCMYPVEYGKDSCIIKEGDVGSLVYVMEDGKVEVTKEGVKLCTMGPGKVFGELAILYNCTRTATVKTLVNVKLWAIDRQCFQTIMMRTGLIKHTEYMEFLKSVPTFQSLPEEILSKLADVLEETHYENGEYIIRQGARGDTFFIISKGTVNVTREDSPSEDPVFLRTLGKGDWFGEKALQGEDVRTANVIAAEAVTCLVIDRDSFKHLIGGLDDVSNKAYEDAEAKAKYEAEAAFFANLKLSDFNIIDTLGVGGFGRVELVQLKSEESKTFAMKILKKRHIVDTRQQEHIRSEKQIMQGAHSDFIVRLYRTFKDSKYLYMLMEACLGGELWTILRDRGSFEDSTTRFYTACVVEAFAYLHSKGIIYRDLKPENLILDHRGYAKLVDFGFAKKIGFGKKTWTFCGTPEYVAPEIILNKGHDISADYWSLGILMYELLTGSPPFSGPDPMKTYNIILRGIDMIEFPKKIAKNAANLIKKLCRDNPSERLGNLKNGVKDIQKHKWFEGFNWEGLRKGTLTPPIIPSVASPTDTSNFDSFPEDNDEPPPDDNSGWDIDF
Particulars: at 0.1 µM.

In assay [15] the target is T5, cGMP-dependent protein kinase 1 (Homo sapiens). Particulars: at 1 µM.
The target of assay [16] is T6, cGMP-dependent protein kinase 2 (Homo sapiens) (UniProt Q13237).
T6 sequence (whole entry): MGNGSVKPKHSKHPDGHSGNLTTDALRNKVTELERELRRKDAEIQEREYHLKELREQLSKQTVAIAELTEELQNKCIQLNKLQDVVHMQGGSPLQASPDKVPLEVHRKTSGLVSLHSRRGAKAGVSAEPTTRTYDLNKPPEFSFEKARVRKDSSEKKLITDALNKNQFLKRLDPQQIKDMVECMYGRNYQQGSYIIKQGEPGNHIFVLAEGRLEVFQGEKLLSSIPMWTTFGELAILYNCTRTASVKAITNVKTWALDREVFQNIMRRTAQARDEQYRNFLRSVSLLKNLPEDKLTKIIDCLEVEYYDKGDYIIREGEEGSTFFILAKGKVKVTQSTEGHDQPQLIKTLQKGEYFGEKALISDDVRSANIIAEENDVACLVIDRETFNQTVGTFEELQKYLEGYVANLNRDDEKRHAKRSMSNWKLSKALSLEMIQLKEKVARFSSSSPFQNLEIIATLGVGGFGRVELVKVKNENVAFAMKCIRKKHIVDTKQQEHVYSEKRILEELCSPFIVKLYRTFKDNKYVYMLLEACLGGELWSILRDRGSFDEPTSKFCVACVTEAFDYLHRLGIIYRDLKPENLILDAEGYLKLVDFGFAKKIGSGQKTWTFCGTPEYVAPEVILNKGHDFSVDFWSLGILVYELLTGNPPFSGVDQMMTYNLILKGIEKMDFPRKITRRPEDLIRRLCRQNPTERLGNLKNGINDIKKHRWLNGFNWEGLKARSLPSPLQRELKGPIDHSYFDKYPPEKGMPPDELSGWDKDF
Particulars: at 0.1 µM.

Assay [17] deals with T6, cGMP-dependent protein kinase 2 (Homo sapiens). Particulars: at 1 µM.
Assay [18] concerns the target T7, cAMP-dependent protein kinase catalytic subunit PRKX (Homo sapiens) (UniProt P51817).
T7 sequence (whole entry): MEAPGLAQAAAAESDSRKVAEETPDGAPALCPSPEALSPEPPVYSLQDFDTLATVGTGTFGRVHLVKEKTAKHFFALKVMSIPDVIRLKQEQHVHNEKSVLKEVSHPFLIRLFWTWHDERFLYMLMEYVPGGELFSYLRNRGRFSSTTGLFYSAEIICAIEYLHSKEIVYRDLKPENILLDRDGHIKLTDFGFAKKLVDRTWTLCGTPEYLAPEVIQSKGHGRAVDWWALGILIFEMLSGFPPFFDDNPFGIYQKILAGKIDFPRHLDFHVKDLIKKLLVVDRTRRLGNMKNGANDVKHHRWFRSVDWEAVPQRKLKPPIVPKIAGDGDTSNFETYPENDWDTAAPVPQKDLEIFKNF
To be noted: at 0.1 µM.

In assay [19] the target is T7, cAMP-dependent protein kinase catalytic subunit PRKX (Homo sapiens). To be noted: at 1 µM.
Assay [20] concerns the target Rho-associated protein kinase 1 (Homo sapiens) (UniProt Q13464). To be noted: at 0.1 µM.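 Also: values are mean percent inhibition of ROCK1.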

In general, inhibition refers to the change of the read-out against control, counted positive when it falls.

Protein kinase C theta type (Homo sapiens), sequence (Q04759 whole entry, looked up): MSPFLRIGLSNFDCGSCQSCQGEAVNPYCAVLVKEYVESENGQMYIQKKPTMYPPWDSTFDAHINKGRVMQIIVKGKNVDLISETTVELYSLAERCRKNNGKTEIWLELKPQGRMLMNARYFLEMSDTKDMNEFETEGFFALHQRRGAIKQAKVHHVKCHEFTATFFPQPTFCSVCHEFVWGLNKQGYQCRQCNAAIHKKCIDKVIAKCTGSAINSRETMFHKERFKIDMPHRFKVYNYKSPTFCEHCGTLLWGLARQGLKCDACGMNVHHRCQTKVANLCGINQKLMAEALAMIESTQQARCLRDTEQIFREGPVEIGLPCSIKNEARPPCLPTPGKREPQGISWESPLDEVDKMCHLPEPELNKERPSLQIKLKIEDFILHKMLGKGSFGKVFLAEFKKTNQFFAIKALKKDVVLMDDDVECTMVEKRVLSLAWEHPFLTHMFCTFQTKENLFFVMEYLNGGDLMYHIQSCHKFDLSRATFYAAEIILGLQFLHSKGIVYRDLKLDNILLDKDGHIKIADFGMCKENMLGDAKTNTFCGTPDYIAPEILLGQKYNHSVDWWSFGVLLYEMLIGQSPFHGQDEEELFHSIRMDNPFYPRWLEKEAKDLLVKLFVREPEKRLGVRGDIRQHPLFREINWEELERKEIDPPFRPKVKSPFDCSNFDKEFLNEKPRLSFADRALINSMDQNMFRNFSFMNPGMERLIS
Rho-associated protein kinase 1 (Homo sapiens), sequence (Q13464 2-1354 limits assumed): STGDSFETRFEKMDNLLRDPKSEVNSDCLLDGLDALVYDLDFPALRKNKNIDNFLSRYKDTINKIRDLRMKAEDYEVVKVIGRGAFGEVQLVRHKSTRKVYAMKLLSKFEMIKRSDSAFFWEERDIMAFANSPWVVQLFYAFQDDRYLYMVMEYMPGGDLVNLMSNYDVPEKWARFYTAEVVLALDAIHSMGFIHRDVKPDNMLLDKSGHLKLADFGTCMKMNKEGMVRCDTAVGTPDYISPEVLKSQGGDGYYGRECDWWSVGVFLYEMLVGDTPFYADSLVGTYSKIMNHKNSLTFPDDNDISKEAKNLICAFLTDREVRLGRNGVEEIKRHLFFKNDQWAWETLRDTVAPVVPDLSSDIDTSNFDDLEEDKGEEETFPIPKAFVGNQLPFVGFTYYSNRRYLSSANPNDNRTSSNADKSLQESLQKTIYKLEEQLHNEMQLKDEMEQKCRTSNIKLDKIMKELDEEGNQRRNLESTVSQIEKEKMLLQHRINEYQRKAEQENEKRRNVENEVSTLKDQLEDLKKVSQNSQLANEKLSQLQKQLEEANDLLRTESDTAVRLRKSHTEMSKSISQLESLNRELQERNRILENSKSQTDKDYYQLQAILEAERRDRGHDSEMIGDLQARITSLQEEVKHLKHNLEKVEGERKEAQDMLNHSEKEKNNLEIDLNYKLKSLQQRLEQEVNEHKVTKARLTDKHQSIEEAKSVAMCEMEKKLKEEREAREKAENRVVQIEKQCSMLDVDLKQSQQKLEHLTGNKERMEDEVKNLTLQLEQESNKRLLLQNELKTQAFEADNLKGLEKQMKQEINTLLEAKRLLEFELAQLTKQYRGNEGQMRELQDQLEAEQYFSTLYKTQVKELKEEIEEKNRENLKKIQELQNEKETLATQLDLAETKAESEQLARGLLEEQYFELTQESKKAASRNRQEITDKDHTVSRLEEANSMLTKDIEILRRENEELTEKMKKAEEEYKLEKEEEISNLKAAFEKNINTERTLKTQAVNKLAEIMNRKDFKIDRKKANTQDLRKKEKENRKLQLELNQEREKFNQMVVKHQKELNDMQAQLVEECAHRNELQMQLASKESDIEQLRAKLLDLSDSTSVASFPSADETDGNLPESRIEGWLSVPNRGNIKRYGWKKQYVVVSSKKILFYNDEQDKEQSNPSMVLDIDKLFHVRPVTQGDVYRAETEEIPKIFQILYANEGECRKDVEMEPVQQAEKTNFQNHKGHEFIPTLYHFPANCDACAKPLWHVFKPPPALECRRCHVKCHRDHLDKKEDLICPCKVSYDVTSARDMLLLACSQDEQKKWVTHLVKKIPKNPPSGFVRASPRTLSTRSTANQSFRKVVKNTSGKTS

Regarding `O=C(Nc1n[nH]c2nc(-c3ccco3)ccc12)C1CC1`, the inhibition was 3.88% in assay [1]; 1.28% in assay [2]; -0.15% in [3]; 0.24% in [4]; -0.12% in [5]; 0.74% in [6]. In addition, the inhibition in assay [7] was 1.21%; in [8], 0.7%; in assay [9] it was 1.4%; in assay [10], -0.13%; in assay [11], 1.79%; in [12], 0.02%. In addition, the inhibition in assay [13] was 1.55%; in [14], 2.2%; in assay [15] it was 4.23%; in assay [16], 0.68%; in assay [17] it was 3.61%; in [18], 2.71%. Moreover, the inhibition in [19] is 3.87%; in assay [20], 1.29%.

`Clc1ccc(CNc2nccc(-c3cnn4ncccc34)n2)cc1`: the inhibition in assay [1] is 4.31%; in assay [2], -0.38%; in assay [3], -1.34%; in assay [4], 1.01%; in assay [5] it was 1.73%; in assay [6] it was 0.21%. The inhibition turned out to be 0.83% in assay [7]; 1.24% in [8]; 4.11% in assay [9]; 1.12% in [10]; 5.34% in assay [11]; 0.83% in assay [12]. For the same compound, the inhibition was 3.93% in assay [13]; 2.07% in assay [14]; 6.09% in [15]; -0.17% in [16]; 3.68% in assay [17]; 0.56% in assay [18]. The inhibition came to 1.41% in assay [19] and 0.21% in assay [20].

The values above are taken from ChEMBL document CHEMBL1961873, “Compounds: GSK PKIS; Assays: Nanosyn kinase panel” (2012).
